# Where a chain is given by its changes, count along the chain named.
# How the values were obtained:
# Assay in all cases: PBM; 200 nM protein, PBS
# Conditions in all cases: dsDNA, one strand shown
# HESX1 [1] = biological target: HESX1 (Homo sapiens, UniProt Q9UBX0 95-180, R165K)
# ALX4 [2] = biological target: ALX4 (Homo sapiens, UniProt Q9H161 200-286)
# ALX4 [3] = biological target: ALX4 (Homo sapiens, UniProt Q9H161 200-286, Q225E)
# HESX1 [4] = biological target: HESX1 (Homo sapiens, UniProt Q9UBX0 95-180)
# NKX2-6 = biological target: T1, NKX2-6 (Homo sapiens, UniProt A6NCS4 118-204, R150C)
# T1 sequence: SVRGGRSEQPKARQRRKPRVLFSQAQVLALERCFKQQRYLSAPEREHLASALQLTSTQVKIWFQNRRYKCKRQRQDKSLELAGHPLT
# HESX1 [5] = biological target: HESX1 (Homo sapiens, UniProt Q9UBX0 95-180, R109Q)
# HESX1 [6] = biological target: HESX1 (Homo sapiens, UniProt Q9UBX0 95-180, P111T)
# HESX1 [7] = biological target: HESX1 (Homo sapiens, UniProt Q9UBX0 95-180, F115L)
# VAX1 [8] = biological target: VAX1 (Homo sapiens, UniProt Q5SQQ9 86-172)
# VAX1 [9] = biological target: VAX1 (Homo sapiens, UniProt Q5SQQ9 86-172, T142I)
# VAX1 [10] = biological target: VAX1 (Homo sapiens, UniProt Q5SQQ9 86-172, K157R)
# PAX4 [11] = biological target: T2, PAX4 (Homo sapiens, UniProt O43316 9-242, R200K)
# T2 sequence: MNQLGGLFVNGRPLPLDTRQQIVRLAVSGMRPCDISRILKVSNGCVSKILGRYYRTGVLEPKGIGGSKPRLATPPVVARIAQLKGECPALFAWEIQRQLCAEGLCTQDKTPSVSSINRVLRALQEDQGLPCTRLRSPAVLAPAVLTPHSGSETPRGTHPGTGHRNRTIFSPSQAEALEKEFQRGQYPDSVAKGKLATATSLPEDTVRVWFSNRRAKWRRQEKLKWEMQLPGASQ
# PRRX1 [12] = biological target: PRRX1 (Homo sapiens, UniProt P54821 80-166, F113S)
# PAX4 [13] = biological target: T3, PAX4 (Homo sapiens, UniProt O43316 9-242)
# T3 sequence: T2 sequence with K192R
# MSX2 [14] = biological target: MSX2 (Homo sapiens, UniProt P35548 130-214, R199I)
# ALX1 [15] = biological target: ALX1 (Homo sapiens, UniProt Q15699 118-204, L144V)
# ALX3 [16] = biological target: ALX3 (Homo sapiens, UniProt O95076 139-225, N203Q)
# PAX4 [17] = biological target: T4, PAX4 (Homo sapiens, UniProt O43316 9-242, R200Q)
# T4 sequence: T2 sequence with K192Q
# ALX1 [18] = biological target: ALX1 (Homo sapiens, UniProt Q15699 118-204, L144R)
# PAX4 [19] = biological target: T5, PAX4 (Homo sapiens, UniProt O43316 9-242, F177V)
# T5 sequence: T2 sequence with F169V, K192R
# MSX2 [20] = biological target: MSX2 (Homo sapiens, UniProt P35548 130-214)
# ALX3 [21] = biological target: ALX3 (Homo sapiens, UniProt O95076 139-225)
# PAX4 [22] = biological target: T6, PAX4 (Homo sapiens, UniProt O43316 9-242, F177Y)
# T6 sequence: T2 sequence with F169Y, K192R
# PROP1 [23] = biological target: PROP1 (Homo sapiens, UniProt O75360 56-141)
# PROP1 [24] = biological target: PROP1 (Homo sapiens, UniProt O75360 56-141, R99H)
# ALX3 [25] = biological target: ALX3 (Homo sapiens, UniProt O95076 139-225, L168Q)
# ALX3 [26] = biological target: ALX3 (Homo sapiens, UniProt O95076 139-225, L168V)
# PROP1 [27] = biological target: PROP1 (Homo sapiens, UniProt O75360 56-141, F88S)
# MSX2 [28] = biological target: MSX2 (Homo sapiens, UniProt P35548 130-214, F161Y)
# PAX4 [29] = biological target: T7, PAX4 (Homo sapiens, UniProt O43316 9-242, R227W)
# T7 sequence: T2 sequence with K192R, R219W
# ALX1 [30] = biological target: ALX1 (Homo sapiens, UniProt Q15699 118-204)
# ALX3 [31] = biological target: ALX3 (Homo sapiens, UniProt O95076 139-225, N203S)
# PRRX1 [32] = biological target: PRRX1 (Homo sapiens, UniProt P54821 80-166)
# HOXB6 [33] = biological target: HOXB6 (Homo sapiens, UniProt P17509 132-218, K202E)
# HOXB6 [34] = biological target: HOXB6 (Homo sapiens, UniProt P17509 132-218)
# HOXA2 [35] = biological target: HOXA2 (Homo sapiens, UniProt O43364 129-215, R185T)
# HOXA2 [36] = biological target: HOXA2 (Homo sapiens, UniProt O43364 129-215, R185K)
# HOXA2 [37] = biological target: HOXA2 (Homo sapiens, UniProt O43364 129-215, Y150S)
# HOXA2 [38] = biological target: HOXA2 (Homo sapiens, UniProt O43364 129-215)
# HOXA2 (Homo sapiens, UniProt O43364 129-215), sequence (O43364 129-215): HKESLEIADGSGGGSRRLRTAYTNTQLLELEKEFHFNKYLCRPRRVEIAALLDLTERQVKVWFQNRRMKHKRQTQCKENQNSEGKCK
# ALX4 (Homo sapiens, UniProt Q9H161 200-286), sequence (Q9H161 200-286): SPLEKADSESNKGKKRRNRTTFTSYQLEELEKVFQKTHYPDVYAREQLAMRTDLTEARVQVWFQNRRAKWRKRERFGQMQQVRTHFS
# HESX1 (Homo sapiens, UniProt Q9UBX0 95-180, P111T), sequence (Q9UBX0 95-180 P111T): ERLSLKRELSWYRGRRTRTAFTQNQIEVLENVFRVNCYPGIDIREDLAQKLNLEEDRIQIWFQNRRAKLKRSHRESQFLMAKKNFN
# HESX1 (Homo sapiens, UniProt Q9UBX0 95-180, R109Q), sequence (Q9UBX0 95-180 R109Q): as the sequence (Q9UBX0 95-180 P111T) above, with R15Q, T17P counted along it
# HESX1 (Homo sapiens, UniProt Q9UBX0 95-180), sequence (Q9UBX0 95-180): as the sequence (Q9UBX0 95-180 P111T) above, with T17P counted along it
# HESX1 (Homo sapiens, UniProt Q9UBX0 95-180, F115L), sequence (Q9UBX0 95-180 F115L): as the sequence (Q9UBX0 95-180 P111T) above, with T17P, F21L counted along it
# HESX1 (Homo sapiens, UniProt Q9UBX0 95-180, R165K), sequence (Q9UBX0 95-180 R165K): as the sequence (Q9UBX0 95-180 P111T) above, with T17P, R71K counted along it
# ALX4 (Homo sapiens, UniProt Q9H161 200-286, Q225E), sequence (Q9H161 200-286 Q225E): as the sequence (Q9H161 200-286) above, with Q26E counted along it
# MSX2 (Homo sapiens, UniProt P35548 130-214), sequence (P35548 130-214): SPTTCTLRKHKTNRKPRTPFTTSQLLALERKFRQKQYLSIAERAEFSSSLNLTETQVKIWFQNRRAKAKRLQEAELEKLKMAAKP
# MSX2 (Homo sapiens, UniProt P35548 130-214, F161Y), sequence (P35548 130-214 F161Y): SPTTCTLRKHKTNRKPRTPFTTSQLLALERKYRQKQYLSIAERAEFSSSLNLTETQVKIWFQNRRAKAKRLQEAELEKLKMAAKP
# MSX2 (Homo sapiens, UniProt P35548 130-214, R199I), sequence (P35548 130-214 R199I): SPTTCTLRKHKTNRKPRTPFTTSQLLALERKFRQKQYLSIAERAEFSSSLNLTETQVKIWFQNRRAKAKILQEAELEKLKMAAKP
# HOXA2 (Homo sapiens, UniProt O43364 129-215, R185K), sequence (O43364 129-215 R185K): as the sequence (O43364 129-215) above, with R57K counted along it
# HOXB6 (Homo sapiens, UniProt P17509 132-218, K202E), sequence (P17509 132-218 K202E): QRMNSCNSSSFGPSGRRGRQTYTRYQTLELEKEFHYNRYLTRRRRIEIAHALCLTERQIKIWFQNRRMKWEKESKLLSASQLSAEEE
# ALX1 (Homo sapiens, UniProt Q15699 118-204, L144R), sequence (Q15699 118-204 L144R): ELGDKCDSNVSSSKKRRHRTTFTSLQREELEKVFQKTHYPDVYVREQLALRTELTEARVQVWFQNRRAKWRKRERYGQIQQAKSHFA
# ALX1 (Homo sapiens, UniProt Q15699 118-204, L144V), sequence (Q15699 118-204 L144V): as the sequence (Q15699 118-204 L144R) above, with R27V counted along it
# PRRX1 (Homo sapiens, UniProt P54821 80-166, F113S), sequence (P54821 80-166 F113S): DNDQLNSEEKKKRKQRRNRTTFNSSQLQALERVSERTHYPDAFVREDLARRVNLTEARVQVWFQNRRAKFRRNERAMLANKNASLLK
# ALX3 (Homo sapiens, UniProt O95076 139-225, L168V), sequence (O95076 139-225 L168V): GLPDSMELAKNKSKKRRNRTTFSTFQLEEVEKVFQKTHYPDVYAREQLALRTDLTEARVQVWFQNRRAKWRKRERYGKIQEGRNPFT
# HOXA2 (Homo sapiens, UniProt O43364 129-215, R185T), sequence (O43364 129-215 R185T): as the sequence (O43364 129-215) above, with R57T counted along it
# ALX1 (Homo sapiens, UniProt Q15699 118-204), sequence (Q15699 118-204): as the sequence (Q15699 118-204 L144R) above, with R27L counted along it
# PRRX1 (Homo sapiens, UniProt P54821 80-166), sequence (P54821 80-166): as the sequence (P54821 80-166 F113S) above, with S34F counted along it
# ALX3 (Homo sapiens, UniProt O95076 139-225, N203S), sequence (O95076 139-225 N203S): as the sequence (O95076 139-225 L168V) above, with V30L, N65S counted along it
# HOXA2 (Homo sapiens, UniProt O43364 129-215, Y150S), sequence (O43364 129-215 Y150S): as the sequence (O43364 129-215) above, with Y22S counted along it
# ALX3 (Homo sapiens, UniProt O95076 139-225, N203Q), sequence (O95076 139-225 N203Q): as the sequence (O95076 139-225 L168V) above, with V30L, N65Q counted along it
# ALX3 (Homo sapiens, UniProt O95076 139-225, L168Q), sequence (O95076 139-225 L168Q): as the sequence (O95076 139-225 L168V) above, with V30Q counted along it
# PROP1 (Homo sapiens, UniProt O75360 56-141, F88S), sequence (O75360 56-141 F88S): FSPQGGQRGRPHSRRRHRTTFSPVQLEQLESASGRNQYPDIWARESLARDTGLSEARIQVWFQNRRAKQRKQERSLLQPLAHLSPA
# VAX1 (Homo sapiens, UniProt Q5SQQ9 86-172, T142I), sequence (Q5SQQ9 86-172 T142I): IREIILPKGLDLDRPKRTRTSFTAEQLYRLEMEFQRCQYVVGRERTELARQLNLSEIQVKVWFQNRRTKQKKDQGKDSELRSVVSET
# PROP1 (Homo sapiens, UniProt O75360 56-141, R99H), sequence (O75360 56-141 R99H): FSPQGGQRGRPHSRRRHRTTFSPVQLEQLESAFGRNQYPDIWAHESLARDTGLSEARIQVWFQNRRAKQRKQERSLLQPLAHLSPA
# VAX1 (Homo sapiens, UniProt Q5SQQ9 86-172, K157R), sequence (Q5SQQ9 86-172 K157R): as the sequence (Q5SQQ9 86-172 T142I) above, with I57T, K72R counted along it
# VAX1 (Homo sapiens, UniProt Q5SQQ9 86-172), sequence (Q5SQQ9 86-172): as the sequence (Q5SQQ9 86-172 T142I) above, with I57T counted along it
# HOXB6 (Homo sapiens, UniProt P17509 132-218), sequence (P17509 132-218): as the sequence (P17509 132-218 K202E) above, with E71K counted along it
# ALX3 (Homo sapiens, UniProt O95076 139-225), sequence (O95076 139-225): as the sequence (O95076 139-225 L168V) above, with V30L counted along it
# PROP1 (Homo sapiens, UniProt O75360 56-141), sequence (O75360 56-141): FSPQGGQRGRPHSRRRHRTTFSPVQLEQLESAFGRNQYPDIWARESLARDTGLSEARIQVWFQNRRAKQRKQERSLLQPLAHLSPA
sequence,measurement,setting,value
GAGTCGCC,binding signal,HESX1 [1],"6.49 upbm affinity estimate (log intensity, higher = more binding, comparable within an allelic series)"
same,binding signal,ALX4 [2],"8.18 upbm affinity estimate (log intensity, higher = more binding, comparable within an allelic series)"
same,binding signal,ALX4 [3],"8.37 upbm affinity estimate (log intensity, higher = more binding, comparable within an allelic series)"
same,binding signal,HESX1 [4],"6.48 upbm affinity estimate (log intensity, higher = more binding, comparable within an allelic series)"
same,binding signal,NKX2-6,"9.64 upbm affinity estimate (log intensity, higher = more binding, comparable within an allelic series)"
same,binding signal,HESX1 [5],"6.47 upbm affinity estimate (log intensity, higher = more binding, comparable within an allelic series)"
same,binding signal,HESX1 [6],"6.56 upbm affinity estimate (log intensity, higher = more binding, comparable within an allelic series)"
same,binding signal,HESX1 [7],"6.36 upbm affinity estimate (log intensity, higher = more binding, comparable within an allelic series)"
CTCTCCAG,binding signal,HESX1 [1],"6.3 upbm affinity estimate (log intensity, higher = more binding, comparable within an allelic series)"
same,binding signal,ALX4 [2],"7.91 upbm affinity estimate (log intensity, higher = more binding, comparable within an allelic series)"
same,binding signal,ALX4 [3],"7.91 upbm affinity estimate (log intensity, higher = more binding, comparable within an allelic series)"
same,binding signal,HESX1 [4],"6.32 upbm affinity estimate (log intensity, higher = more binding, comparable within an allelic series)"
same,binding signal,HESX1 [5],"6.51 upbm affinity estimate (log intensity, higher = more binding, comparable within an allelic series)"
same,binding signal,VAX1 [8],"7 upbm affinity estimate (log intensity, higher = more binding, comparable within an allelic series)"
same,binding signal,HESX1 [6],"6.4 upbm affinity estimate (log intensity, higher = more binding, comparable within an allelic series)"
same,binding signal,HESX1 [7],"6.42 upbm affinity estimate (log intensity, higher = more binding, comparable within an allelic series)"
same,binding signal,VAX1 [9],"7.16 upbm affinity estimate (log intensity, higher = more binding, comparable within an allelic series)"
same,binding signal,VAX1 [10],"7.01 upbm affinity estimate (log intensity, higher = more binding, comparable within an allelic series)"
AATGTAAG,binding signal,HESX1 [1],"7.66 upbm affinity estimate (log intensity, higher = more binding, comparable within an allelic series)"
same,binding signal,HESX1 [4],"7.68 upbm affinity estimate (log intensity, higher = more binding, comparable within an allelic series)"
AATTGAGT,binding signal,HESX1 [1],"9.4 upbm affinity estimate (log intensity, higher = more binding, comparable within an allelic series)"
same,binding signal,HESX1 [4],"9.59 upbm affinity estimate (log intensity, higher = more binding, comparable within an allelic series)"
AATTATCT,binding signal,HESX1 [1],"11.8 upbm affinity estimate (log intensity, higher = more binding, comparable within an allelic series)"
same,binding signal,ALX4 [2],"13.6 upbm affinity estimate (log intensity, higher = more binding, comparable within an allelic series)"
same,binding signal,PAX4 [11],"11.7 upbm affinity estimate (log intensity, higher = more binding, comparable within an allelic series)"
same,binding signal,PRRX1 [12],"11.2 upbm affinity estimate (log intensity, higher = more binding, comparable within an allelic series)"
same,binding signal,PAX4 [13],"12.2 upbm affinity estimate (log intensity, higher = more binding, comparable within an allelic series)"
same,binding signal,ALX4 [3],"12.7 upbm affinity estimate (log intensity, higher = more binding, comparable within an allelic series)"
same,binding signal,HESX1 [4],"11.8 upbm affinity estimate (log intensity, higher = more binding, comparable within an allelic series)"
same,binding signal,MSX2 [14],"12.3 upbm affinity estimate (log intensity, higher = more binding, comparable within an allelic series)"
same,binding signal,ALX1 [15],"11.6 upbm affinity estimate (log intensity, higher = more binding, comparable within an allelic series)"
same,binding signal,ALX3 [16],"8.49 upbm affinity estimate (log intensity, higher = more binding, comparable within an allelic series)"
same,binding signal,PAX4 [17],"11.9 upbm affinity estimate (log intensity, higher = more binding, comparable within an allelic series)"
same,binding signal,ALX1 [18],"11.3 upbm affinity estimate (log intensity, higher = more binding, comparable within an allelic series)"
same,binding signal,PAX4 [19],"10.5 upbm affinity estimate (log intensity, higher = more binding, comparable within an allelic series)"
same,binding signal,MSX2 [20],"13.5 upbm affinity estimate (log intensity, higher = more binding, comparable within an allelic series)"
same,binding signal,ALX3 [21],"12.4 upbm affinity estimate (log intensity, higher = more binding, comparable within an allelic series)"
same,binding signal,PAX4 [22],"11 upbm affinity estimate (log intensity, higher = more binding, comparable within an allelic series)"
same,binding signal,PROP1 [23],"11.1 upbm affinity estimate (log intensity, higher = more binding, comparable within an allelic series)"
same,binding signal,HESX1 [5],"8.47 upbm affinity estimate (log intensity, higher = more binding, comparable within an allelic series)"
same,binding signal,PROP1 [24],"10.8 upbm affinity estimate (log intensity, higher = more binding, comparable within an allelic series)"
same,binding signal,ALX3 [25],"10.3 upbm affinity estimate (log intensity, higher = more binding, comparable within an allelic series)"
same,binding signal,HESX1 [6],"10.2 upbm affinity estimate (log intensity, higher = more binding, comparable within an allelic series)"
same,binding signal,ALX3 [26],"9.85 upbm affinity estimate (log intensity, higher = more binding, comparable within an allelic series)"
same,binding signal,PROP1 [27],"7.79 upbm affinity estimate (log intensity, higher = more binding, comparable within an allelic series)"
same,binding signal,MSX2 [28],"13 upbm affinity estimate (log intensity, higher = more binding, comparable within an allelic series)"
same,binding signal,HESX1 [7],"7.77 upbm affinity estimate (log intensity, higher = more binding, comparable within an allelic series)"
same,binding signal,PAX4 [29],"10.9 upbm affinity estimate (log intensity, higher = more binding, comparable within an allelic series)"
same,binding signal,ALX1 [30],"12.1 upbm affinity estimate (log intensity, higher = more binding, comparable within an allelic series)"
same,binding signal,ALX3 [31],"8.6 upbm affinity estimate (log intensity, higher = more binding, comparable within an allelic series)"
same,binding signal,PRRX1 [32],"13.2 upbm affinity estimate (log intensity, higher = more binding, comparable within an allelic series)"
CACGGCGG,binding signal,HESX1 [1],"6.53 upbm affinity estimate (log intensity, higher = more binding, comparable within an allelic series)"
same,binding signal,HOXB6 [33],"9.01 upbm affinity estimate (log intensity, higher = more binding, comparable within an allelic series)"
same,binding signal,HESX1 [4],"6.43 upbm affinity estimate (log intensity, higher = more binding, comparable within an allelic series)"
same,binding signal,HESX1 [5],"6.49 upbm affinity estimate (log intensity, higher = more binding, comparable within an allelic series)"
same,binding signal,HESX1 [6],"6.56 upbm affinity estimate (log intensity, higher = more binding, comparable within an allelic series)"
same,binding signal,HESX1 [7],"6.49 upbm affinity estimate (log intensity, higher = more binding, comparable within an allelic series)"
same,binding signal,HOXB6 [34],"8.99 upbm affinity estimate (log intensity, higher = more binding, comparable within an allelic series)"
AATGAGAG,binding signal,HESX1 [1],"7.5 upbm affinity estimate (log intensity, higher = more binding, comparable within an allelic series)"
same,binding signal,HESX1 [4],"7.55 upbm affinity estimate (log intensity, higher = more binding, comparable within an allelic series)"
TAAATTCA,binding signal,HESX1 [1],"7.34 upbm affinity estimate (log intensity, higher = more binding, comparable within an allelic series)"
same,binding signal,HESX1 [4],"7.46 upbm affinity estimate (log intensity, higher = more binding, comparable within an allelic series)"
GAACCCCC,binding signal,HESX1 [1],"6.29 upbm affinity estimate (log intensity, higher = more binding, comparable within an allelic series)"
same,binding signal,HESX1 [4],"6.26 upbm affinity estimate (log intensity, higher = more binding, comparable within an allelic series)"
same,binding signal,HOXA2 [35],"7.12 upbm affinity estimate (log intensity, higher = more binding, comparable within an allelic series)"
same,binding signal,MSX2 [14],"9.43 upbm affinity estimate (log intensity, higher = more binding, comparable within an allelic series)"
same,binding signal,HOXA2 [36],"10 upbm affinity estimate (log intensity, higher = more binding, comparable within an allelic series)"
same,binding signal,MSX2 [20],"9.41 upbm affinity estimate (log intensity, higher = more binding, comparable within an allelic series)"
same,binding signal,HESX1 [5],"6.37 upbm affinity estimate (log intensity, higher = more binding, comparable within an allelic series)"
same,binding signal,HESX1 [6],"6.38 upbm affinity estimate (log intensity, higher = more binding, comparable within an allelic series)"
same,binding signal,MSX2 [28],"9.53 upbm affinity estimate (log intensity, higher = more binding, comparable within an allelic series)"
same,binding signal,HESX1 [7],"6.35 upbm affinity estimate (log intensity, higher = more binding, comparable within an allelic series)"
same,binding signal,HOXA2 [37],"10.3 upbm affinity estimate (log intensity, higher = more binding, comparable within an allelic series)"
same,binding signal,HOXA2 [38],"7.05 upbm affinity estimate (log intensity, higher = more binding, comparable within an allelic series)"
